Screens (PubChem)
A selection: hits, their analogues and other compounds. The true share with any hit is near 18%.
TGFb inhibitor = TGF-b pathway inhibition; HepG2 CAGA-GFP TGF-b/SMAD3 reporter, GFP fluorescence, 18 h; TGF-beta stimulated, 500 pg/mL final; AID 588855; 410,000 compounds, 1.2% hits; Potency, µM (doses to about 46.1 µM), actives largely listed as inhibitors; also: nearly all actives have a fitted effect of over 65% in size
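HEPG2 CAGA-GFP, 1000 cells/well; 2 h settle, 37 C; cpd via pin tool; TGF-b 500 pg/mL final; 18 h, 37 C; GFP imaging ex488/em500-530; %Activity normalised to -TGF-b and +DMSO controls; CRC fit, curve class.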
HepG2 tox = kills HepG2 cells in TGF-b inhibitor counter-screen; HepG2 CAGA-GFP viability, ATP luminescence, 18 h; Potency, µM (highest dose often 46.1 µM), most hits filed as cytotoxic; 410,000 compounds, 0.76% hits
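CellTiter-Glo luminescence gave cytotoxicity after 18 hours at 37 degrees C. The cells were HepG2 CAGA-GFP in 1% FBS DMEM, stimulated with 500 pg/mL TGF-beta after compound addition. %Activity was normalised to no-cell wells (complete cell-killing) and DMSO (no toxicity), and curves were fitted and classified.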
TDP1 inh = blocks human tyrosyl-DNA phosphodiesterase 1 | 350,000 compounds, 0.28% hits | recombinant TDP1, AlphaScreen DNA substrate cleavage | AID 485290 | Potency, µM (doses to about 130 µM), actives largely listed as inhibitors | Q9NUW8; also: nearly all actives have a fitted effect of over 40% in size
Target sequence (Q9NUW8 whole entry, looked up): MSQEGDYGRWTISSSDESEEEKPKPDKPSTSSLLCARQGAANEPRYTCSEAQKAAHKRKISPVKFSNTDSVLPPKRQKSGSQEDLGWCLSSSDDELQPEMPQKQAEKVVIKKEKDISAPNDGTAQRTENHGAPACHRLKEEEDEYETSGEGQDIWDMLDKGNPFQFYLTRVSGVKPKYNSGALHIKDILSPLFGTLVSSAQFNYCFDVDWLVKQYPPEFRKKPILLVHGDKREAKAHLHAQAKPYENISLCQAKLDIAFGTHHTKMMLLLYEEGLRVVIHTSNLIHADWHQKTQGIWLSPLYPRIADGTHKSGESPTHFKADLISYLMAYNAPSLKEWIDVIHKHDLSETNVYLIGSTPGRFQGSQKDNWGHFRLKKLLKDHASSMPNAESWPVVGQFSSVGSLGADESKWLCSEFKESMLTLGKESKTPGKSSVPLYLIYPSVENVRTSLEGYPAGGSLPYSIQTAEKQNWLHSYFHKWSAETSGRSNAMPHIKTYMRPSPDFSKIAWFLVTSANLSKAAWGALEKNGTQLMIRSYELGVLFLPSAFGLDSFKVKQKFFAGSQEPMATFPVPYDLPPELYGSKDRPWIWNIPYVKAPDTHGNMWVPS
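Here, a 5' biotin and 3' phosphotyrosine-FITC DNA oligonucleotide reports Tdp1 activity: intact substrate bridges AlphaScreen beads, while cleavage leaves a 3' phosphate and drops signal. All incubations at room temperature.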
TDP1 cell CPT = DT40-hTDP1 cell growth loss with CPT | chicken DT40 Tdp1-/-;hTDP1 cells + 20 nM CPT, ATP luminescence, 48 h | Potency, µM (titrated, usually from 46.2 µM), actives largely listed as inhibitors | 420,000 compounds, 12% hits; also: nearly all actives have a fitted effect of over 55% in size
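Cell growth measured by CellTiter-Glo luminescence after a minimum 48 h, 37 C compound exposure with 20 nM CPT in Tdp1-knockout DT40 cells stably expressing hTDP1, seeded 400/well; qHTS titration format.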
IL-1B inflam inh = inflammasome signaling inhibition, IL-1 beta readout; activity change, % at 57.5 µM; 360,000 compounds, 4.7% hits; THP-1 LPS/ATP IL-1B secretion, AlphaLISA, 16 h; active compounds read low; in the data active = activity change below about -50%; inconclusive = mostly about -30% to -49%
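THP-1 cells pretreated 1 hr with compounds (up to 57.5 uM final), then stimulated with LPS (250 ng/mL final) plus ATP (1.25 mM final); secreted IL-1B measured by AlphaLISA after 16 hr, decreased signal indicating inhibition.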
TDP1 cell noCPT = qHTS for Inhibitors of human tyrosyl-DNA phosphodiesterase 1 (TDP1): qHTS in cells in absence of CPT; DT40 Tdp1-/- hTDP1 cells, no CPT, ATP luminescence, 48 h; Potency, µM (highest dose often 46.2 µM), actives largely listed as inhibitors; 420,000 compounds, 15% hits; also: nearly all actives have a fitted effect of over 55% in size
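Growth kinetics read by CellTiter-Glo luminescence after ≥48 hr at 37 °C. Cells: DT40 Tdp1-/- stably carrying human TDP1, 400 per well, compound exposure in the absence of CPT (DMSO vehicle).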
Each line names hits and unclear results; the compound was inactive in the other large screens. Unless noted, calls follow the shape of the dose curve; as a rule, active = well fitted curve in the direction sought with a large enough effect; inconclusive = small, poorly fitted or top-dose-only effect, or another doubt; inactive = no such curve, though single readings can be large; an effect the other way counts as inactive or inconclusive.

CCOC(=O)N1CCN(S(=O)(=O)c2ccc3c(c2)SCC(=O)N3)CC1	TDP1 cell CPT inconclusive, TDP1 cell noCPT inconclusive
Cc1nn(C)c2c1c(C(F)(F)F)cc(=O)n2C(C)C(=O)NCCC(C)C (centres undefined)	TDP1 cell CPT 16µM, TDP1 cell noCPT inconclusive (no result: IL-1B inflam inh)
CC(C)NC(=O)c1ccc2c(=O)n(CC3CCCO3)c(=S)[nH]c2c1 (centres undefined)	TGFb inhibitor inconclusive
COc1cccc(CNC(=O)c2cc(S(=O)(=O)N3CCCC3)cn2C)c1	none (no result: TDP1 inh)
CCCCC[C@@H](C)N1C[C@H](COCc2ccccc2)Oc2cc(N3CC[C@H](N(C)C)C3)ccc2S1(=O)=O	TDP1 cell CPT inconclusive, IL-1B inflam inh -82, TDP1 cell noCPT 18µM (no result: TGFb inhibitor, HepG2 tox, TDP1 inh)
CCOC(=O)C1=CC(OC(CC)CC)C(NC(C)=O)C(N)C1 (centres undefined)	none (no result: TGFb inhibitor, HepG2 tox, TDP1 cell CPT, IL-1B inflam inh, TDP1 cell noCPT)
O=C(c1ccc2nc(N3CCOCC3)sc2c1)N1CCC(Cc2ccccc2)CC1	TDP1 cell CPT inconclusive, TDP1 cell noCPT 23µM
COc1ccccc1CCNC(=O)c1ccc(NC(=O)CC2SC(N3CCCC3)=NC2=O)cc1 (centres undefined)	none (no result: TDP1 inh)
C[C@]12CCC(=O)C=C1CCC1C2CC[C@@]2(C)C1CCC21OCCO1 (some centres undefined)	TDP1 cell CPT inconclusive, TDP1 cell noCPT inconclusive
Cc1nc(NC2=NCN(CCCN3CCOCC3)CN2)nc2c(C)cccc12	TGFb inhibitor 16µM, TDP1 cell CPT inconclusive, IL-1B inflam inh -61, TDP1 cell noCPT 16µM
CC1CCN(c2ccc3c(c2)S(=O)(=O)c2cccc(C(=O)NCc4cccc(F)c4)c2C3=O)CC1	TDP1 cell CPT inconclusive, TDP1 cell noCPT 18µM
O=C(CCCSc1nc2ccccc2[nH]1)NC(c1ccccc1)c1ccccc1	TDP1 cell CPT 12µM, TDP1 cell noCPT 15µM
COc1ccc(C(=O)Nc2cccc(NC(=O)c3ccc(OC)c(OC)c3)n2)cc1OC	TDP1 cell CPT 8.2µM, TDP1 cell noCPT 7.31µM (no result: TDP1 inh)
COc1cccc2c1C(=O)C=C(C)C2=O	TGFb inhibitor inconclusive, TDP1 cell CPT 2.9µM, IL-1B inflam inh -100, TDP1 cell noCPT 4.6µM
CCOc1ccccc1NC(=O)CN1CCC(C(=O)c2ccc(F)cc2)CC1	TDP1 cell CPT 21µM, TDP1 cell noCPT 26µM
COc1cccc(-c2nc(CS(=O)(=O)CC(=O)NCc3ccccc3OC)c(C)o2)c1	TGFb inhibitor inconclusive, TDP1 cell CPT inconclusive, TDP1 cell noCPT 18µM
Nc1cc(S(=O)(=O)Nc2ccc(Cl)cc2)ccc1N1CCOCC1	TGFb inhibitor inconclusive, TDP1 cell CPT 7.3µM, TDP1 cell noCPT 5.2µM
c1ccc(-c2csc3ncnc(NCCN4CCOCC4)c23)cc1	TDP1 cell CPT 12µM, TDP1 cell noCPT 9.2µM
CC(=O)OCCCNc1cc(Sc2ccc(Cl)cc2)c2nonc2c1[N+](=O)[O-]	TGFb inhibitor inconclusive, TDP1 cell CPT 2.1µM, IL-1B inflam inh inconclusive, TDP1 cell noCPT 3.7µM
CC(C)(C)C1C/C(=C/c2ccccn2)C(=O)/C(=C/c2ccccn2)C1 (centres undefined)	TGFb inhibitor 0.891µM, TDP1 cell CPT 0.92µM, IL-1B inflam inh -93.1, TDP1 cell noCPT 0.517µM
COc1ccc(CCNC(=O)c2cnn(-c3cccc(C)c3)c2C2CCN(C(=O)OC(C)(C)C)CC2)cc1OC	TDP1 cell CPT inconclusive, TDP1 cell noCPT 15µM (no result: IL-1B inflam inh)
N#CCCN(C(=O)CO/N=C/c1cccc([N+](=O)[O-])c1)c1ccccc1	none
CC(C)[C@H](NC(=O)c1ccccc1)C(=O)NC1=NCCS1	none
O=C(CSc1ncn(-c2ccccc2)n1)Nc1nncs1	none
COc1cc(C(=O)NC2CCCC(C)C2C)ccc1OCC(=O)N1CCOCC1 (centres undefined)	none
